Source: the supplement of paper PMC3545927
The list shows a part of the results. No count for the full screen is at hand.

Target: furin, P09958
Experiment: furin cleavage Z-score vs untreated control; higher = more cleavage, active = 3.5 or more, inactive = 1 or less, 8 variable residues between constant flanks
Protocol: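 Multiplexed peptide-cDNA fusion cleavage assay. 8-mer variable peptides flanked by constant Cys-Ala (N-term) and Ala-Gly-Asn-Ala-Ser-Ala-Ser-Ala (C-term) and conjugated to a cDNA oligonucleotide were bead-immobilised via the N-terminus. They were treated with purified furin at a 1:10 enzyme:substrate ratio in 50 mM HEPES pH 7.5, 1 mM CaCl2, 100 mM NaCl for 7.5, 15 or 30 min. Released cDNA was counted by next-generation sequencing, and log counts versus no-furin controls were lowess-adjusted and converted to robust Z-scores.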

furin, P09958, sequence (P09958 whole entry): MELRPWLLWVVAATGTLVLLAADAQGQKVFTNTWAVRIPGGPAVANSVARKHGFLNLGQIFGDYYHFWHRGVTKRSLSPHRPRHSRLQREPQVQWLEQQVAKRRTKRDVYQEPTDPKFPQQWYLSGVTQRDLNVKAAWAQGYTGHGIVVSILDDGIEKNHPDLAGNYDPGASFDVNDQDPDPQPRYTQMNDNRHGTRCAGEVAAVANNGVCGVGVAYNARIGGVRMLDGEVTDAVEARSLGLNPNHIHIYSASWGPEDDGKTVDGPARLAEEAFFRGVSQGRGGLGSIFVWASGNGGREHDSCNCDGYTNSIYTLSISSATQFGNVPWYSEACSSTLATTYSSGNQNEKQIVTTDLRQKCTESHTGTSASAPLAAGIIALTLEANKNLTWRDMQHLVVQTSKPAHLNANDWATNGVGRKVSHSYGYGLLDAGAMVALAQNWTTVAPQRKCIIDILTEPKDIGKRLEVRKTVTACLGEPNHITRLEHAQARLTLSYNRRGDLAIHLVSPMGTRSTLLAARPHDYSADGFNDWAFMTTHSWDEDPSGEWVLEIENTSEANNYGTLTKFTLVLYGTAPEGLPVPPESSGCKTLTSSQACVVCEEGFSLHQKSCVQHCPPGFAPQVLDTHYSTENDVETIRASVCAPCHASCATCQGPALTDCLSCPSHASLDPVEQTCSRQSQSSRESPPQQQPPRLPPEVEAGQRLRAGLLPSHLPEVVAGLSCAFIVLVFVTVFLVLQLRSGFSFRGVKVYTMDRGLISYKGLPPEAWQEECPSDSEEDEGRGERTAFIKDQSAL

Sequence	furin cleavage Z-score (7.5 min)	furin cleavage Z-score (15 min)	furin cleavage Z-score (30 min)
CAVCCCSMSYAGNASASA [HC2020]	0.181 (inactive)	1.69	1.02
CATCMSADLEAGNASASA [HC984]	0.644 (inactive)	0.775 (inactive)	1.54
CAGFADLMGYAGNASASA [HC225]	-1.18 (inactive)	-0.646 (inactive)	-1.14 (inactive)
CASPNRSRRHAGNASASA [FS-300]	9.77 (active)	10.7 (active)	7.23 (active)
CASPRGSRPSAGNASASA [HC210]	0.189 (inactive)	0.149 (inactive)	-0.107 (inactive)
CAMSMRVRRHAGNASASA [FS-945]	10 (active)	10.3 (active)	7.98 (active)
CAGSVTVPHPAGNASASA [HC837]	0.881 (inactive)	0.63 (inactive)	0.486 (inactive)
CAVVLLFLLLAGNASASA [HC520]	-0.794 (inactive)	-0.656 (inactive)	-1.88 (inactive)
CALDVSVIPTAGNASASA [HC871]	-2.6 (inactive)	-1.18 (inactive)	-0.758 (inactive)
CADPTFTIETAGNASASA [HC894]	-0.863 (inactive)	-0.464 (inactive)	-0.935 (inactive)
CATTPCSGIWAGNASASA [HC1904]	-0.536 (inactive)	0.611 (inactive)	-1.36 (inactive)
CAPSRRTRRLAGNASASA [FS-1555]	7.98 (active)	11.7 (active)	8.56 (active)
CALWGRTRRLAGNASASA [FS-60]	1.66	4.15 (active)	3.16
CAPSCRYRRLAGNASASA [FS-1054]	4.67 (active)	7.06 (active)	7.38 (active)
CAPSRRQQRAAGNASASA [FS-1554]	9.53 (active)	8.72 (active)	7.58 (active)
CAPTPLLYRLAGNASASA [HC971]	-0.296 (inactive)	0.704 (inactive)	0.366 (inactive)

Sequence	furin cleavage Z-score (7.5 min)	furin cleavage Z-score (15 min)	furin cleavage Z-score (30 min)
CAVTQLLRRLAGNASASA [HC1137]	0.0354 (inactive)	-1.42 (inactive)	-1.96 (inactive)
CAMELCSQHLAGNASASA [HC1705]	2.69	0.76 (inactive)	2.04
CAMEENSQHLAGNASASA [HC18]	0.787 (inactive)	0.956 (inactive)	2.04
CAGGSAGHTVAGNASASA [HC355]	0.866 (inactive)	-0.487 (inactive)	0.0302 (inactive)
CAPVCCSMSYAGNASASA [HC1999]	0.302 (inactive)	-0.969 (inactive)	1.74
CAFKTWLKAKAGNASASA [HC1156]	-0.496 (inactive)	-0.829 (inactive)	-0.782 (inactive)
CAQSLRCRRCAGNASASA [FS-623]	-0.625 (inactive)	-0.00103 (inactive)	-0.127 (inactive)
CAEHHRSRRCAGNASASA [FS-989]	2.96	3.54 (active)	3.96 (active)
CADLELITSCAGNASASA [HC1550]	0.66 (inactive)	-0.229 (inactive)	0.498 (inactive)
CASGARRRRCAGNASASA [FS-498]	0.58 (inactive)	0.416 (inactive)	0.773 (inactive)
CAIPDRLRKCAGNASASA [FS-1014]	-0.934 (inactive)	-0.376 (inactive)	-0.995 (inactive)
CADPQRSRRCAGNASASA [FS-986]	0.928 (inactive)	0.649 (inactive)	1.13
CAQVMRRRRCAGNASASA [FS-1558]	7.16 (active)	5.85 (active)	4.82 (active)
CASVLIARDQAGNASASA [HC1586]	0.606 (inactive)	0.779 (inactive)	-0.441 (inactive)
CASQLRYRRCAGNASASA [FS-503]	5.96 (active)	7.81 (active)	5.84 (active)
